Assay [1] concerns the target human Retinoic Acid Receptor beta (RARb), RARB (gene 5915) (UniProt P10826). Nature of the assay: ATG_RARb_TRANS: Attagene TRANS-FACTORIAL HepG2 Assay for human Retinoic Acid Receptor beta (AID 2283004). A digest of the protocol:
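Fluorescent capillary-electrophoresis detection of GAL4-UAS reporter mRNA defines the endpoint, with induction over DMSO-treated wells scored as activity. Transiently transfected human hepatoma HepG2 cells expressing exogenous NR–Gal4 proteins are exposed to test chemicals for 24 h.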

Assay [2] concerns the target Nuclear receptor subfamily 1 group I member 2 (Homo sapiens) (UniProt O75469). The experiment in a line: ATG_PXR_TRANS: Attagene TRANS-FACTORIAL HepG2 Assay for human Pregnane X Receptor (PXR) (AID 2283008). The essentials: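 HepG2 cells transiently transfected with multiple reporter units, here a PXR-GAL4 chimera driving a GAL4-UAS reporter; 24 h compound exposure. Reporter mRNA measured by RT-PCR, FAM labelling and capillary electrophoresis; gain of signal fitted against DMSO baseline.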

Assay [3] concerns the target Retinoic acid receptor alpha (Homo sapiens) (UniProt P10276). Nature of the assay: ATG_RARa_TRANS: Attagene TRANS-FACTORIAL HepG2 Assay for human Retinoic Acid Receptor alpha (RARa) (AID 2283005). The essentials:
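Reporter transcripts, measured by RT-PCR with fluorescent labeling and capillary electrophoresis after 24 h dosing, reflect activity of an exogenous human RARa–GAL4 fusion in transiently transfected HepG2. Fitted for increase relative to DMSO.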

Assay [4] deals with Peroxisome proliferator-activated receptor gamma (Homo sapiens) (UniProt P37231). The experiment in a line: ATG_PPARg_TRANS: Attagene TRANS-FACTORIAL HepG2 Assay for human Peroxisome Proliferator-activated Receptor-gamma (PPARg) (AID 2283007). The essentials:
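Liver-derived HepG2 cells expressing an exogenous NR-Gal4 chimera alongside GAL4-UAS reporter genes; 24 h exposure. Fluorescence of reporter RT-PCR products, separated by capillary electrophoresis, gives mRNA induction relative to DMSO.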

Assay [5] has as its target human Retinoic Acid Receptor gamma (RARg), RARG (gene 5916) (UniProt P13631). The experiment in a line: ATG_RARg_TRANS: Attagene TRANS-FACTORIAL HepG2 Assay for human Retinoic Acid Receptor gamma (RARg) (AID 2283009). A digest of the protocol: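 Transient transfection of HepG2 with multi-reporter constructs, then 24 h chemical treatment. Total RNA isolated, reverse-transcribed, PCR-amplified, fluorescently labelled and resolved by capillary electrophoresis; activity scored as mRNA induction versus DMSO.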

For six compounds, outcome and AC50 results are on record in PubChem BioAssay (EPA / NIEHS).

Records with an inconclusive call do not appear. The source made the active and inactive calls. The calls were made as follows: active = hit-call score of the fitted dose curve at least 0.9, where 1 is the maximum; inconclusive = response in the unintended direction; inactive = score below 0.9.

By AC50 is commonly meant the concentration at which the activity in the assay is half-maximal.

Sequence of Peroxisome proliferator-activated receptor gamma (Homo sapiens) (P37231 whole entry, looked up, the tested form may be a part): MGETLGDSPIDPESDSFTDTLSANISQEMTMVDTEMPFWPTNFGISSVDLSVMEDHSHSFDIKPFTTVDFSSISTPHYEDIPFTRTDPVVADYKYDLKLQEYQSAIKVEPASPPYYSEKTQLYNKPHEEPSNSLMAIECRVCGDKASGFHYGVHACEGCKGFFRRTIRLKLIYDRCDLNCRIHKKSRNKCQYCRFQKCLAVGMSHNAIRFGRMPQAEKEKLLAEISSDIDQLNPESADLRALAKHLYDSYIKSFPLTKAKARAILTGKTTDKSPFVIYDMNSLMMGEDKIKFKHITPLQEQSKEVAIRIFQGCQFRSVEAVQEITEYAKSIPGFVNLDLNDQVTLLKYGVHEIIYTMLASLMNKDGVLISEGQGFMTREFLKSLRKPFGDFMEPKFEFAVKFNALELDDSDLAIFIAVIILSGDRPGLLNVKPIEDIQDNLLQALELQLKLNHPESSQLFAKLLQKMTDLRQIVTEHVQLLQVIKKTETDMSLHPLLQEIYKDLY
Sequence of human Retinoic Acid Receptor beta (RARb), RARB (gene 5915) (P10826 whole entry, looked up, the tested form may be a part): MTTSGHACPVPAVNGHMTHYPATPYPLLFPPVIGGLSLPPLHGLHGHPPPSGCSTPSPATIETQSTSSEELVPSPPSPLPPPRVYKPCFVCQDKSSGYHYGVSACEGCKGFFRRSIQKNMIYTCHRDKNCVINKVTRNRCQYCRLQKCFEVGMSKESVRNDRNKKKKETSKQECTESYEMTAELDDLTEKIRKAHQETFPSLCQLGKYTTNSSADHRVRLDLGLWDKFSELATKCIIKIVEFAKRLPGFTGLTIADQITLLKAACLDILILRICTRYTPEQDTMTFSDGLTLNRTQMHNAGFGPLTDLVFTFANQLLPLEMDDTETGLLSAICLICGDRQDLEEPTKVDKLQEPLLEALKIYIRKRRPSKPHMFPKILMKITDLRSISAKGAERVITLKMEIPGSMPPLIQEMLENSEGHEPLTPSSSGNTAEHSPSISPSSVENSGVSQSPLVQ
Sequence of Nuclear receptor subfamily 1 group I member 2 (Homo sapiens) (O75469 whole entry, looked up, the tested form may be a part): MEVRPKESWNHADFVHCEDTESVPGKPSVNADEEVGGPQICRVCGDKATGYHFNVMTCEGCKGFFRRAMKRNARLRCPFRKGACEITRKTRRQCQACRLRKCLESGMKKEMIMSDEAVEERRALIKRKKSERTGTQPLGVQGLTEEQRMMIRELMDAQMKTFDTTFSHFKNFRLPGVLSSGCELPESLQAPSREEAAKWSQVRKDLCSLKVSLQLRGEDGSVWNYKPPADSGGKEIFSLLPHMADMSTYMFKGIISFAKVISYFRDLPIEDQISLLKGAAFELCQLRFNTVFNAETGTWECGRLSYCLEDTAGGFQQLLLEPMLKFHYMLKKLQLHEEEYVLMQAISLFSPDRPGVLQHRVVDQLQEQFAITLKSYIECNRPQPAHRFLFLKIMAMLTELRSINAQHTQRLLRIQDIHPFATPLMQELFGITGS
Sequence of human Retinoic Acid Receptor gamma (RARg), RARG (gene 5916) (P13631 whole entry, looked up): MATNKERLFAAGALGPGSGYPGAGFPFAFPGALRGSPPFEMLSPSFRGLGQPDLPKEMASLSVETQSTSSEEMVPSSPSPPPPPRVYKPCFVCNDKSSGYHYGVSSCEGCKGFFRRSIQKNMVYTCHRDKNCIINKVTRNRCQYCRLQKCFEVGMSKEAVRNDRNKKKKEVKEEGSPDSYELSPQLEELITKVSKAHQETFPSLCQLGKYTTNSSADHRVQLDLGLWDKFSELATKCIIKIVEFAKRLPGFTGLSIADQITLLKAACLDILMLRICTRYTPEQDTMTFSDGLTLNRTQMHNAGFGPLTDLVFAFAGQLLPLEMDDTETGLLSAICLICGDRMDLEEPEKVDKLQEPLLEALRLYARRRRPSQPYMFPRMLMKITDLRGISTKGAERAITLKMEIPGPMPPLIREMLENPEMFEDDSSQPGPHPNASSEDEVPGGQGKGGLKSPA
Sequence of Retinoic acid receptor alpha (Homo sapiens) (P10276 whole entry, looked up, the tested form may be a part): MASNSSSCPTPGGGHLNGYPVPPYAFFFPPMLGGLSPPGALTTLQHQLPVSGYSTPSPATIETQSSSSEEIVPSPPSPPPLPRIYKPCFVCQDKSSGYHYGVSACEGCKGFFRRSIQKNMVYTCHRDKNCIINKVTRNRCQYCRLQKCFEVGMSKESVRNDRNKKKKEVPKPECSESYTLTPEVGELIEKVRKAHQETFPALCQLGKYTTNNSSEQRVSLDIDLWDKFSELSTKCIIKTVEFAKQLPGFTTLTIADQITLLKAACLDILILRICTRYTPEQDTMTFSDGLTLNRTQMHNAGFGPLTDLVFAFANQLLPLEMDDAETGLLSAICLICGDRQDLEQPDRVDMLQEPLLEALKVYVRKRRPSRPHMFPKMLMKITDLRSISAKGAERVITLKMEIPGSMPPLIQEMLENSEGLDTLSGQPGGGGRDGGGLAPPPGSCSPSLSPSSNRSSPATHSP

As to `CC(C)(CO)COC(=O)C(C)(C)CO`, the result in assay [1] and in assay [2] was inactive.
`CC(C)CO`: the compound was called inactive in assay [1] and in assay [3].
Take `CC(C)c1ccc(O)c(C(C)C)c1`: the call in assay [1], in assay [4] and in assay [5] was inactive. Moreover, in assay [2], the AC50 is 6.58 µM (active).
In the case of `[Cl][Eu]([Cl])[Cl]`, the result in assay [4] and in assay [2] was inactive.
Regarding `O=C(Oc1ccccc1)c1ccccc1O`, the compound was called inactive in assay [4] and in assay [2].
`c1ccc(-c2nc3ccccc3[nH]2)cc1`: in assay [4], the compound was classed as inactive. Moreover, the AC50 in assay [2] is 23.4 µM (active).
